According to PubChem BioAssay (NCI):
The panel holds about 79,000 compounds, 15% with a hit somewhere; the sample as a whole holds those more often. Unmarked numbers belong to inactive results. Active and inactive are the calls of the source. Rule as the data show it: active = growth inhibition above about 70%; inactive = the rest.

Experiments:
[1] = NCI Yeast Anticancer Drug Screen. Data for the rad52 strain (AID 147);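 also: 0% = growth of vehicle-treated control cultures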; conditions: S. cerevisiae rad52 mutant growth inhibition, stronger effect = higher value
Outline: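 Yeast strain carrying a DNA damage repair alteration was exposed to test compounds. Growth inhibition was measured relative to vehicle-treated controls.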

[2] = NCI Yeast Anticancer Drug Screen. Data for the wt1 strain (AID 149);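 also: 0% = growth of vehicle-treated wt1 cultures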; conditions: S. cerevisiae wt1 strain (SPY 50644) growth inhibition, stronger effect = higher value
Outline: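 Each compound is tested on wt1 yeast and the loss of growth versus vehicle gives the inhibition value.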

[3] = NCI Yeast Anticancer Drug Screen. Data for the rad50EPP+ strain (AID 151);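 also: 0% = growth of vehicle-treated control cultures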; conditions: S. cerevisiae rad50 mutant strain, stronger effect = higher value
Outline: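 Yeast strain carrying rad50 alteration (rad50EPP+) exposed to compounds; growth inhibition measured relative to vehicle-treated controls.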

[4] = NCI Yeast Anticancer Drug Screen. Data for the mgt1 strain (AID 153); conditions: S. cerevisiae mgt1 mutant growth inhibition, stronger effect = higher value
Outline: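 Yeast mgt1 strain (DNA repair/cell-cycle alteration panel) exposed to compounds; growth inhibition measured relative to vehicle-treated controls.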

[5] = NCI Yeast Anticancer Drug Screen. Data for the rad50 strain (AID 155);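 also: 0% = growth of vehicle-only cultures of the same strain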; conditions: S. cerevisiae rad50 strain growth inhibition, stronger effect = higher value
Outline: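 Vehicle-treated cultures provide the reference for the growth inhibition reported for compound-exposed, repair-deficient yeast.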

[6] = NCI Yeast Anticancer Drug Screen. Data for the mec2-1 strain (AID 157); conditions: S. cerevisiae mec2-1 strain, stronger effect = higher value
Outline: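 mec2-1 yeast strain, carrying an alteration in DNA damage repair or cell cycle control, was exposed to compounds; growth inhibition was measured relative to vehicle-treated controls.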

[7] = NCI Yeast Anticancer Drug Screen. Data for the rad14 strain (AID 159);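 also: 0% = growth of vehicle-treated control cultures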; conditions: S. cerevisiae rad14 strain growth inhibition, stronger effect = higher value
Outline: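 Inhibition of growth is reported for a repair-deficient yeast mutant following compound treatment, calculated relative to cultures that received vehicle.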

[8] = NCI Yeast Anticancer Drug Screen. Data for the sgs1 mgt1 strain (AID 161);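 also: 0% = growth of cultures given vehicle only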; conditions: S. cerevisiae sgs1 mgt1 strain, stronger effect = higher value
Outline: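 Growth of a repair-deficient yeast mutant was monitored after compound treatment and expressed as inhibition relative to vehicle-treated cultures.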

[9] = NCI Yeast Anticancer Drug Screen. Data for the cln2 rad14 strain (AID 165);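 also: 0% = growth equal to vehicle treated cultures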; conditions: S. cerevisiae cln2 rad14 strain, stronger effect = higher value
Outline: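 Yeast carrying cln2 and rad14 alterations (cell cycle control and DNA damage repair) were exposed to compounds. Growth inhibition was measured against vehicle-treated controls.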

[10] = NCI Yeast Anticancer Drug Screen. Data for the bub3 strain (AID 167); conditions: S. cerevisiae bub3 mutant strain, stronger effect = higher value
Outline: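 Mutant yeast screening strain plus compound; vehicle-treated cultures serve as the 0% inhibition reference.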

[11] = NCI Yeast Anticancer Drug Screen. Data for the wt2 strain (AID 169); conditions: S. cerevisiae wt2 strain growth inhibition, stronger effect = higher value
Outline: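 Yeast cells were exposed to test compounds, and growth inhibition was measured relative to vehicle-treated controls.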

[12] = NCI Yeast Anticancer Drug Screen. Data for the mlh1 strain (AID 171);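 also: 0% = growth of vehicle-treated control cultures of the same strain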; conditions: S. cerevisiae mlh1 strain growth inhibition, stronger effect = higher value
Outline: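 Yeast carrying a defined genetic alteration in DNA damage repair or cell cycle control were exposed to test compounds. Growth inhibition was measured relative to vehicle-treated controls.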

[13] = NCI Yeast Anticancer Drug Screen. Data for the sgs1 strain (AID 173);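 also: 0% = growth of vehicle-only control cultures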; conditions: S. cerevisiae sgs1 mutant, stronger effect = higher value
Outline: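 Yeast mutant strains carrying defined defects in DNA damage repair or cell cycle control were exposed to test compounds. Growth inhibition was scored against vehicle-treated controls.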

[14] = NCI Yeast Anticancer Drug Screen. Data for the mlh1 rad18 strain (AID 175); conditions: S. cerevisiae mlh1 rad18 strain growth inhibition, stronger effect = higher value
Outline: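 Growth inhibition of the yeast strain was measured after compound exposure and expressed relative to vehicle-treated controls. The strain carries defined defects in DNA damage repair.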

[15] = NCI Yeast Anticancer Drug Screen. Data for the rad18 strain (AID 177); conditions: S. cerevisiae rad18 mutant growth inhibition, stronger effect = higher value
Outline: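 Yeast carrying a defined DNA damage repair alteration were exposed to compounds. Growth inhibition was expressed relative to vehicle-treated controls.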

[16] = at 5.0 µM (retest, dose inferred, filed as 0.5)
[17] = at 50.0 µM (retest, dose inferred, filed as 5.0)

Clc1c(Cl)c(Cl)c2c(nnn2C2CCCO2)c1Cl (stereo not drawn) gave a growth inhibition ([1]; at 1.2 µM) of 10%, a growth inhibition ([1]; at 3.7 µM) of 19% and a growth inhibition ([1]; at 11.0 µM) of 24%. The growth inhibition ([1]; at 33.0 µM) was 33%, the growth inhibition ([1]; at 100.0 µM) was 58% and the growth inhibition ([2]; at 1.2 µM) was 0%. For the same compound, the growth inhibition ([2]; at 3.7 µM) was -1%, the growth inhibition ([2]; at 11.0 µM) was -5% and the growth inhibition ([2]; at 33.0 µM) was 11%. For the same compound, the growth inhibition ([2]; at 100.0 µM) was 46%, the growth inhibition ([3]; at 1.2 µM) was -32% and the growth inhibition ([3]; at 3.7 µM) was -10%. It also gave a growth inhibition ([3]; at 11.0 µM) of -9%, a growth inhibition ([3]; at 33.0 µM) of -4% and a growth inhibition ([3]; at 100.0 µM) of 35%. For the same compound, the growth inhibition ([4]; at 1.2 µM) was -24%, the growth inhibition ([4]; at 3.7 µM) was -9% and the growth inhibition ([4]; at 11.0 µM) was -5%. For the same compound, the growth inhibition ([4]; at 33.0 µM) was -1%, the growth inhibition ([4]; at 100.0 µM) was 75% (active) and the growth inhibition ([5]; at 1.2 µM) was 5%. For the same compound, the growth inhibition ([5]; at 3.7 µM) was -1%, the growth inhibition [5, 16] was 4% and the growth inhibition ([5]; at 11.0 µM) was 6%. For the same compound, the growth inhibition ([5]; at 33.0 µM) was 14%, the growth inhibition [5, 17] was 38% and the growth inhibition ([5]; at 50.0 µM) was 78.3% (active). It also gave a growth inhibition ([5]; at 100.0 µM) of 48%, a growth inhibition ([6]; at 1.2 µM) of 2% and a growth inhibition ([6]; at 3.7 µM) of -1%. The growth inhibition [6, 16] was 12%, the growth inhibition ([6]; at 11.0 µM) was 10% and the growth inhibition ([6]; at 33.0 µM) was 8%. For the same compound, the growth inhibition [6, 17] was 48%, the growth inhibition ([6]; at 50.0 µM) was 85.2% (active) and the growth inhibition ([6]; at 100.0 µM) was 76% (active). The growth inhibition ([7]; at 1.2 µM) was -11%, the growth inhibition ([7]; at 3.7 µM) was -8% and the growth inhibition ([7]; at 11.0 µM) was -1%. For the same compound, the growth inhibition ([7]; at 33.0 µM) was 12%, the growth inhibition ([7]; at 100.0 µM) was 75% (active) and the growth inhibition [8, 16] was -1%. The growth inhibition [8, 17] was 80% (active), the growth inhibition ([8]; at 50.0 µM) was 78% (active) and the growth inhibition [9, 16] was 8%. The growth inhibition [9, 17] was 62%, the growth inhibition ([9]; at 50.0 µM) was 74.8% (active) and the growth inhibition ([10]; at 1.2 µM) was -7%. The growth inhibition ([10]; at 3.7 µM) was -8%, the growth inhibition [10, 16] was 18% and the growth inhibition ([10]; at 11.0 µM) was -22%. For the same compound, the growth inhibition ([10]; at 33.0 µM) was 11%, the growth inhibition [10, 17] was 60% and the growth inhibition ([10]; at 50.0 µM) was 83.2% (active). For the same compound, the growth inhibition ([10]; at 100.0 µM) was 50%, the growth inhibition ([11]; at 1.2 µM) was -14% and the growth inhibition ([11]; at 3.7 µM) was -2%. The growth inhibition ([11]; at 11.0 µM) was 6%, the growth inhibition ([11]; at 33.0 µM) was 60% and the growth inhibition ([11]; at 100.0 µM) was 97% (active). It also gave a growth inhibition ([12]; at 1.2 µM) of -5%, a growth inhibition ([12]; at 3.7 µM) of -2% and a growth inhibition ([12]; at 11.0 µM) of 4%. The growth inhibition ([12]; at 33.0 µM) was 30%, the growth inhibition ([12]; at 100.0 µM) was 85% (active) and the growth inhibition ([13]; at 1.2 µM) was -30%. The growth inhibition ([13]; at 3.7 µM) was -13%, the growth inhibition ([13]; at 11.0 µM) was -1% and the growth inhibition ([13]; at 33.0 µM) was 12%. The growth inhibition ([13]; at 100.0 µM) was 83% (active), the growth inhibition [14, 16] was 7% and the growth inhibition [14, 17] was 45%. The growth inhibition ([14]; at 50.0 µM) was 83.8% (active), the growth inhibition ([15]; at 1.2 µM) was -15% and the growth inhibition ([15]; at 3.7 µM) was -4%. The growth inhibition ([15]; at 11.0 µM) was 2%, the growth inhibition ([15]; at 33.0 µM) was 14% and the growth inhibition ([15]; at 100.0 µM) was 54%.
